JMJD2A Tudor inh: JMJD2A Tudor domain (human) inhibition. Potency, µM (top dose mostly 114 µM), actives largely listed as inhibitors. AlphaScreen JMJD2A-Tudor / H3K4me3 peptide binding. O75164. actives 4.4% (n = 390,000); further: nearly all actives have a fitted effect of over 50% in size
HP1b binding inh: inhibitors of HP1-beta chromodomain binding to methylated histone tails | P83916 | AlphaScreen HP1-beta / biotin-H3K9me3 peptide binding | Potency, µM (top dose mostly 114 µM), most hits filed as inhibitors | actives 0.56% (n = 390,000) | AID 540317; further: nearly all actives have a fitted effect of over 70% in size
Target sequence (P83916 whole entry, looked up): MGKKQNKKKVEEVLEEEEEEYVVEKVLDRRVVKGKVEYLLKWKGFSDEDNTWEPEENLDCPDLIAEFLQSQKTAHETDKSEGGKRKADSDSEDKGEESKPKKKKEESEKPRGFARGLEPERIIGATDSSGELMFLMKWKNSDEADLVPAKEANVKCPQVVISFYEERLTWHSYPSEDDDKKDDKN
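Compound inhibition of the preformed complex between 50 nM HP1-beta and 50 nM biotinylated H3K9me3 peptide was read by AlphaScreen. Buffer was PBS pH 7.4 with 0.01% Tween-20. Incubations ran 30 min at room temperature, with 10 ug/mL donor/acceptor beads.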
Sfp inh: Sfp phosphopantetheinyl transferase inhibition. Biochemical Sfp PPTase activity, qHTS. Potency, µM, most hits filed as inhibitors. actives 3.5% (n = 310,000);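 further: the enzyme is Sfp with the accession as filed and its product quenches rhodamine fluorescence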
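With Hepes-Na pH 7.6 buffer containing 10 mM MgCl2, Sfp (15 nM) modified BHQ-2-YbbR (12.5 uM) using rhodamine-CoA (5 uM). Two reads 30 minutes apart at 525/598 nm yielded each well's rate.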
G9a block: blocks human histone lysine methyltransferase G9a; Q96KQ7; G9a H3K9 monomethylation, AlphaScreen, 2 h; Potency, µM (highest dose often 102 µM), hits mostly inhibitors; actives 8.8% (n = 350,000); AID 504332; further: nearly all actives have a fitted effect of over 75% in size
Target sequence (Q96KQ7 913-1193 limits assumed): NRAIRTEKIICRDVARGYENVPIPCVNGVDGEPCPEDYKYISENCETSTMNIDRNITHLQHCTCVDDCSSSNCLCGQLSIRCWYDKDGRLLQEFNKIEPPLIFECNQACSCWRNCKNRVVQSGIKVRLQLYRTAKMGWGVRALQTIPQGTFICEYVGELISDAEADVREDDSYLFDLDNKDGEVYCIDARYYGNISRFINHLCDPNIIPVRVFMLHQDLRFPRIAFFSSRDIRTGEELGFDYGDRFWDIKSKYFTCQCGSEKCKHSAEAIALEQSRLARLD
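AlphaScreen detection with an anti-monomethyl H3K9 antibody quantified product after a 2 h room-temperature reaction containing 500 nM biotinylated H3K9 peptide, 20 µM SAM and 20 nM enzyme, which had been preincubated 15 min with compound.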
BAZ2B inh: blocks human BAZ2B; Potency, µM (doses to about 114 µM), hits mostly inhibitors; AlphaScreen BAZ2B-H3K14Ac peptide displacement; actives 4.4% (n = 360,000); Q9UIF8; further: nearly all actives have a fitted effect of over 60% in size
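In this displacement format the biotinylated H3(5-23) peptide acetylated at Lys14 serves as ligand at 50 nM, with BAZ2B at 50 nM in PBS pH 7.4 containing 0.01% Tween-20. Donor and acceptor beads are 10 ug/mL final.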
Hits are given with their value; . = inactive; ? = inconclusive; / = no result given; [ ] = remark or other dose. Hits are enriched below; roughly 12% of the tested compounds scored in any of these assays. The call rests on the fitted dose curve; in most records, active means well fitted curve in the direction sought with a large enough effect; inconclusive means small, poorly fitted or top-dose-only effect, or another doubt; inactive means no such curve, though single readings can be large; an effect the other way counts as inactive or inconclusive.

SMILES	JMJD2A Tudor inh	HP1b binding inh	Sfp inh	G9a block	BAZ2B inh
N#Cc1c(N)c2ccccn2c1C(=O)c1ccc(Br)cc1	.	.	.	.	.
CN(C)c1ccc(-c2ccc3ncnc(N(C)C)c3c2)cc1	/	/	.	.[0.501 µM]	/
O=C(CSc1cn[nH]n1)Nc1cccc(C(F)(F)F)c1	.	.	.	?	.
CCOC(=O)C1=C(CSc2nc3c(cc2C#N)CN(C)CC3)OC(N)=C(C#N)C1c1ccccc1 (centres undefined)	.[11.4 µM]	.	?	50.1µM	?
COc1cccc(OC)c1OCCCCCCN1CCN(C)CC1	.	.	.	.[2.33 µM]	.
CC(=O)Oc1oc(-c2ccccc2)nc1C=Nc1ccccc1	.	.	.	50µM	.
CCOc1ccc(Br)cc1C(=S)N1CCCC1	.	.	.	.[0.501 µM]	.
CCOc1ccccc1N1CCN(C/C=C/c2ccc(N(C)C)cc2)CC1	5.6µM	25µM	.	10µM	5.6µM
CC(=O)c1ccc(CCCCc2ccc(C(C)=O)cc2)cc1	.	.	/	/	/
O=C(Oc1cccc2cccnc12)c1cccc(-n2cnnn2)c1	.	.	.	5.62µM	?
Cc1ccc(S(=O)(=O)N2CCN(c3ccc([N+](=O)[O-])c(NCCN4CCOCC4)c3)CC2)cc1	?	.	.	?	.
O=C(COc1ccc(F)cc1)N/N=C/c1cccc2cccnc12	89.1µM	.	/	/	/
Cc1nc2sc(C(c3ccco3)N3CCc4ccccc4C3)c(O)n2n1 (centres undefined)	56µM	.	/	/	/
CCCOc1ccc(CCc2n[nH]c(=S)n2-c2ccccc2)cc1	.	.	.	5.6µM	.
CN1CCN(c2ccc(NC(=O)c3cccc(OCc4ccccc4)c3)cc2)CC1	?	.	.	16µM	?
COc1ccc(Cn2c(CO)cnc2SCC(=O)Nc2ccc3c(c2)OCCO3)cc1	.	.	/	.	?
COc1ccccc1/C=C/C(=O)Nc1ccc(S(=O)(=O)Nc2cc(C)nc(C)n2)cc1	.	.	.	35µM	?
CC(=O)Nc1ccc(-n2c(CCC(=O)O)ccc2-c2ccc(Br)cc2)cc1	.	.	/	?	?
CCCC1(C)SC(NC(C)=O)=NN1C(C)=O (centres undefined)	.	.	.	.	.
CCOc1cccc2c1Oc1nc(-c3ccccc3)nc(SCC(=O)Nc3ccc(F)cc3)c1C2	.	.	/	?	.
COc1ccc(COC(=O)N/N=C2/C[C@@H](O)[C@@H](O)[C@@H]3[C@@H]4C(=O)N(Cc5ccccc5)C(=O)[C@H]4CC[C@@H]23)cc1	/	/	.	/	/
C=CCNC(=O)c1c(CSc2ccc(Cl)cc2)noc1C(=O)NCc1ccccc1	.	.	/	/	/
COc1ccc(-c2cc3c(=O)n(CC(=O)Nc4ccc(Br)c(C)c4)ccn3n2)cc1OC	.	.	/	.	.
CN(CC(=O)Nc1ccc(N2CCOCC2)cc1)C(=O)CCCOc1ccc(Cl)cc1Cl	.	.	/	20µM	?
O=C(Nc1nnc(-c2cccs2)o1)C1CC1	50µM	.	?	50µM	?
SMILES	JMJD2A Tudor inh	HP1b binding inh	Sfp inh	G9a block	BAZ2B inh
CC1CCN(C(=O)COC(=O)c2cc([N+](=O)[O-])ccc2N2CCOCC2)CC1	.	.	/	.[0.501 µM]	.
O=C(N/N=C/c1cc([N+](=O)[O-])ccc1O)C(O)(c1ccccc1)c1ccccc1	79.4µM	.	.	/	?
CC1(c2ccc([N+](=O)[O-])cc2)Nc2ccccc2S1 (centres undefined)	40µM	?	50µM	28µM	13µM
O=[N+]([O-])c1ccccc1S(=O)(=O)N1CCCC(C(F)(F)F)C1 (centres undefined)	.	.	.	/	.
COC(=O)N1CCCc2cc(S(=O)(=O)NCc3ccccc3)ccc21	.	.	/	.	.
COc1ccccc1C=NC(CO)C(O)c1ccc([N+](=O)[O-])cc1 (centres undefined)	.	.	.	/	.
COCCSc1ccccc1C(=O)Nc1cc(C)cc(C)c1	.	.	?	4.5µM	.
O=C(O)CN(CC(=O)O)CC(=O)O	32µM	.	/	/	/
O=C1c2ccccc2C2=Nc3ccccc3SC(c3cccc(F)c3)C12 (centres undefined)	22µM	28µM	.	?	28µM
O=C(COC(=O)C1CC(=O)N(Cc2ccccc2)C1)c1ccc(Br)cc1 (centres undefined)	.	.	.	.	.
COC(=O)CNC(=O)[C@@]1(C)C=C[C@@H](Cc2ccccc2)N1C(=O)OC	/	/	.	/	/
COc1cc(NC(=O)c2ccc(OCc3c(C)noc3C)c(OC)c2)cc(OC)c1	.	.	/	/	/
